Screens: PubChem, NMMLSC
A selection: hits, their analogues and other compounds. The true share with any hit is near 0.4%.
Rab7 wt modul: modulators of GTP binding to Rab7, primary screen, biochemical, wildtype, multiplex bead flow cytometry; 190,000 compounds, 0.055% hits; GST-Rab7 beads, fluorescent GTP binding; actives lie on both sides; untreated = 100%, excess cold GTP = 0%; Rab7 GTPase wild type (dog), Bodipy-FL-GTP binding; GTP binding activity (percent of control), % at 10 µM;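 active = fluorescent GTP binding to Rab7 beads changed by at least 20 points from the 100% baseline, either direction, mostly lower; inconclusive = compound itself probably fluorescent, or too few beads counted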;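 also: median green fluorescence of bound Bodipy-FL-GTP per Rab7 bead population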
Cdc42 wt: modulators of GTP binding to wildtype Cdc42, primary screen, biochemical, multiplex bead flow cytometry, Bodipy-GTP; 190,000 compounds, 0.2% hits; Cell division control protein 42 homolog (Homo sapiens), P60953; percent activity (GTP binding), % at 10 µM; GST-Cdc42 beads; actives lie on both sides;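 active = percent activity GTP binding at least 20 points away from the 100% baseline, either down as inhibitor or up as activator; inconclusive = compound flagged as likely green fluorescent from well-wide comparison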;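 also: median bead fluorescence of bound Bodipy-FL-GTP at 100 nM; 0% = excess unlabeled GTP control and 100% = no compound control; below 100% means less GTP binding so inhibitor and above means activator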
Target sequence (P60953 whole entry, looked up): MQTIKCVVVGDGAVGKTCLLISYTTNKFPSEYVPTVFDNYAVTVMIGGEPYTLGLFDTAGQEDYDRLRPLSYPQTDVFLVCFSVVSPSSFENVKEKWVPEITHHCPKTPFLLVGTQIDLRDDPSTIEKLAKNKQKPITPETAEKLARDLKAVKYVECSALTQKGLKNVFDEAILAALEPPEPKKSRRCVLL
Rac1 wt GTP bind: wildtype Rac1 GTP binding modulators, primary screen, biochemical, GST-Rac1 beads, flow cytometry, multiplex; 190,000 compounds, 0.27% hits; GTP binding activity (% of control), % at 10 µM; fluorescent GTP binding; actives lie on both sides; 0 = cold GTP competed, 100 = untreated;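 active = GTP binding activity at least 20 points away from the 100% control level, either lower or higher; inconclusive = compound flagged as likely green fluorescent, judged across all proteins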
HRas wt GTP: modulators of GTP binding to HRas wildtype, primary screen, biochemical, bead-based flow cytometry, multiplex; 190,000 compounds, 0.14% hits; AID 759, 2007; GST-Ras wt beads, Bodipy-FL-GTP binding; actives lie on both sides; GTP binding activity, % at 10 µM; GTPase HRas (Homo sapiens), P01112;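 active = GTP binding activity at least 20% away from the 100% baseline, either lowered as inhibitor or raised as activator; inconclusive = flagged as likely green fluorescent, judged across all proteins in the well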;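 also: 0% = unlabeled GTP competition control and 100% = no-compound control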
Target sequence (P01112 whole entry, looked up): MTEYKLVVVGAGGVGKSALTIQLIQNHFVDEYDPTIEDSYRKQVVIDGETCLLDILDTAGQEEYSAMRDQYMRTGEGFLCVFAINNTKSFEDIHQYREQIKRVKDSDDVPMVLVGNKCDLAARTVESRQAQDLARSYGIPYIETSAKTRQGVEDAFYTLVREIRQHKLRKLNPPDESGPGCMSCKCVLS
Rac1 act GTP bind: GTP binding modulators of activated mutant Rac1, primary screen, biochemical, bead-based flow cytometry, multiplex, fluorescent GTP. 190,000 compounds, 0.11% hits. GST-Rac1 activated beads; actives lie on both sides; 100% means binding = to untreated wells. Ras-related C3 botulinum toxin substrate 1 (Homo sapiens), P63000. percent activity (GTP binding), % at 10 µM. AID 764, 2007;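 active = GTP binding at least 20 percentage points away from the 100% baseline, in either direction, so actives lie on both sides; inconclusive = Compound likely fluorescent itself, or too few beads counted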
Rab2 wt GTP: modulators of GTP binding to Rab2A wildtype, primary screen, biochemical, dog, bead-based flow cytometry, multiplex; Ras-related protein Rab-2A (Canis lupus familiaris), P61105; GST-Rab2 wt beads, Bodipy-GTP binding; GTP binding activity, % at 10 µM; 190,000 compounds, 0.19% hits;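 active = GTP binding activity at least 20 points away from 100%, either lowered or raised; inconclusive = signal likely due to the compound's own green fluorescence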;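 also: 0% = beads with excess unlabeled GTP and 100% = no-compound control corrected for plate trend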
Active calls of the source: *; ? = inconclusive; [ ] = remark or other dose.

SMILES | Rab7 wt modul | Cdc42 wt | Rac1 wt GTP bind | HRas wt GTP | Rac1 act GTP bind | Rab2 wt GTP
Cn1c(NCc2ccccc2)nc2c1c(=O)n(Cc1ccc(Br)cc1)c(=O)n2C | 102.0 | 98.0 | 100.0 | 100.0 | 98.0 | 103.0
Cc1cc(C)cc(NC(=O)C2CCCN2/C=C/C(=O)C(F)(F)F)c1 (centres undefined) | 100.0 | 101.0 | 107.0 | 102.0 | 103.0 | 105.0
O=C(CN1CC(=O)Nc2ccccc21)NCCc1ccc(Cl)cc1Cl | 104.0 | 96.0 | 98.0 | 97.0 | 99.0 | 101.0
COc1ccc(CNc2nc3c(c(=O)n(Cc4ccc(Br)cc4)c(=O)n3C)n2C)cc1 | 92.0 | 83.0 | 80.0 | 90.0 | 79.0* | 87.0
Cc1ccc(-c2ccc(/C=C3\SC(N4CCOCC4)=NC3=O)o2)cc1 | 90.0 | 87.0 | 76.0* | 85.0 | 90.0 | 88.0
Nc1ccc(-c2cn3cccnc3n2)cc1 | 90.0 | 79.0* | 72.0* | 78.0* | 86.0 | 78.0*
COc1cc(/C=N/Nc2nn3cnnc3c3ccccc23)ccc1O | 81.0 | 58.0* | 75.0* | 62.0* | ? | 72.0*
CCN(CC)S(=O)(=O)c1ccc2c(c1)c(=O)c(C(=O)N1CCc3ccccc3C1)cn2C | 116.0 | 115.0 | 132.0*[activator] | 119.0 | 109.0 | 118.0
CCOC(=O)c1cc(C(=O)OCC)c2ccccn2c1=O | 76.0* | 95.0 | 87.0 | 79.0* | 88.0 | 88.0
COc1ccc(C2N(c3ccccc3)CCN2c2ccccc2)cc1O | 100.0 | 99.0 | 103.0 | 100.0 | 96.0 | 100.0
O=C(O)c1ccc(Nc2nc(-c3cc4ccccc4oc3=O)cs2)cc1O | 94.0 | 84.0 | 79.0* | 87.0 | 88.0 | 87.0
O=c1[nH]c(N/N=C/c2ccc(O)cc2)nc2ccccc12 | 91.0 | 83.0 | 77.0* | 76.0* | 89.0 | 77.0*
COc1ccccc1CNC(=O)c1c(N)n(CCCN2CCOCC2)c2nc3ccccc3nc12 | 87.0 | 80.0 | 78.0* | 84.0 | 86.0 | 82.0
CN(C)S(=O)(=O)c1ccc(C(=O)NNc2nc(-c3ccccc3)c3cc(Br)ccc3n2)cc1 | 90.0 | 85.0 | 78.0* | 83.0 | 88.0 | 82.0
CCOC(=O)c1c(NC(=O)C(=O)N/N=C/c2ccc(O)c(OC)c2)sc2c1CCCCC2 | 98.0 | 61.0* | 104.0 | 98.0 | 98.0 | 94.0
O=C(NNc1nc(-c2ccccc2)c2cc(Br)ccc2n1)c1ccc(S(=O)(=O)N2CCCCC2)cc1 | 99.0 | 94.0 | 96.0 | 95.0 | 93.0 | 93.0
O=c1[nH]c(N/N=C\c2ccc(F)cc2)nc2ccccc12 | 100.0 | 94.0 | 90.0 | 98.0 | 95.0 | 98.0
C(=N\Nc1nn2cnnc2c2ccccc12)/c1ccco1 | 87.0 | 77.0* | 88.0 | 75.0* | 89.0 | 72.0*
CC(=O)Nc1nc(SCC(=O)NCc2ccc(F)cc2)[nH]c(=O)c1NC(=O)c1cccs1 | 101.0 | 88.0 | 86.0 | 90.0 | 90.0 | 91.0
O=C(CCc1nc2ccccc2[nH]c1=O)OCC(=O)N1CCc2ccccc21 | 103.0 | 114.0 | 130.0*[activator] | 106.0 | 106.0 | 107.0
CCC(C)(C)NC(=O)c1ccc2c(c1)N(CC(=O)OC)C(=O)C(C)(C)O2 | 100.0 | 107.0 | 120.0*[activator] | 103.0 | 101.0 | 103.0
Cc1cc(/C=c2\sc3nc4ccccc4n3c2=O)c(C)n1-c1ccc(C(=O)O)cc1 | 94.0 | 78.0* | 81.0 | 88.0 | 76.0* | 85.0
O=C(O)C1=C[C@H](c2ccc(C(F)(F)F)cc2)C[C@H](OCc2ccc(CO)cc2)O1 | 90.0 | 74.0* | 77.0* | 80.0 | 76.0* | 76.0*
CC(C)CNC(=O)CN(c1cccc(Cl)c1)S(C)(=O)=O | 103.0 | 97.0 | 97.0 | 99.0 | 97.0 | 97.0
COc1cccc(/C=C/C(=O)OCC(=O)Nc2ccc(Cl)cn2)c1 | 85.0 | 88.0 | 89.0 | 88.0 | 87.0 | 88.0
SMILES | Rab7 wt modul | Cdc42 wt | Rac1 wt GTP bind | HRas wt GTP | Rac1 act GTP bind | Rab2 wt GTP
COc1ccc(-n2cnnc2SCC(=O)NC2CCCc3ccccc32)cc1 (centres undefined) | 100.0 | 103.0 | 105.0 | 101.0 | 102.0 | 102.0
O=C(NNc1nc(-c2ccccc2)c2cc(Br)ccc2n1)c1ccc(S(=O)(=O)N2CCOCC2)cc1 | 84.0 | 82.0 | 67.0* | 81.0 | 87.0 | 75.0*
Cc1ccc(/C=C(\CCC(=O)O)c2nc3ccccc3s2)cc1[N+](=O)[O-] | 87.0 | 83.0 | 83.0 | 86.0 | 78.0* | 79.0*
CC(=O)NNc1nc(-c2ccccc2)c2cc(Br)ccc2n1 | 100.0 | 101.0 | 105.0 | 100.0 | 98.0 | 102.0
O=C(CCc1nc2ccccc2c(=O)[nH]1)OCC(=O)N1CCc2ccccc21 | 106.0 | 97.0 | 101.0 | 98.0 | 95.0 | 98.0
Cc1ccc2c(c1)c1nnc(SCC(=O)N3CCCc4ccccc43)nc1n2CC(=O)O | 84.0 | 64.0* | 66.0* | 67.0* | 82.0 | 66.0*
Clc1cnc(N/N=C/c2ccco2)c(Cl)c1 | 100.0 | 99.0 | 104.0 | 101.0 | 100.0 | 100.0
CCOC(=O)c1c(NC(=O)C(=O)N/N=C/c2ccc(OCC)cc2)sc2c1CCCCC2 | 97.0 | 97.0 | 104.0 | 102.0 | 99.0 | 99.0
O=C(COC(=O)C1CCCCC1)Nc1ccc(S(=O)(=O)N2CCOCC2)cc1 | 105.0 | 100.0 | 102.0 | 100.0 | 97.0 | 99.0
